# Compound activity deposited in PubChem BioAssay by several laboratories.
# The list is not random: actives were taken first. Their share in the collection is about 1.2%.
# PKA-R2B activ: activators of human PKA-R2B complex; hit rate 0.079% among 340,000; activation, % at 11.4 µM; PKA-R2B holoenzyme dissociation, Cy5-IP20 fluorescence polarization; R2B truncated from residue 108, S112A mutant; 0% DMSO only, 100% 113 µM cGMP; AID 504700;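 active = activation above a cutoff set at the mean over all compounds plus 3 SD, cut at about 18% in these data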;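 also: higher means more holoenzyme dissociation and a rise in polarization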
# Target sequence (P31323 whole entry, looked up, other chains not shown, the tested form may be a part): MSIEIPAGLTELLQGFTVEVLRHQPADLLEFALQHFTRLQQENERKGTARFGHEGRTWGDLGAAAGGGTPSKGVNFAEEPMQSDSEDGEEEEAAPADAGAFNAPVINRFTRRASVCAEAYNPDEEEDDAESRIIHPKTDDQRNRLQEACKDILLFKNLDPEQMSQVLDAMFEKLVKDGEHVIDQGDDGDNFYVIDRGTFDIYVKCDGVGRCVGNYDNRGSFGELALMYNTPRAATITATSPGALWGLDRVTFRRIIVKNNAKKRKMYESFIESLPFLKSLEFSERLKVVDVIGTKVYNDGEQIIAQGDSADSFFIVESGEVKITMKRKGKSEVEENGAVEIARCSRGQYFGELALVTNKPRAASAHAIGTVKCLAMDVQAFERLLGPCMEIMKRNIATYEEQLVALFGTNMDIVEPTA
# PKA-R1A activ: PKA-R1A complex activation; P00514+P68181; activation, % at 11.4 µM; hit rate 0.083% among 340,000; PKA-R1A dissociation, Cy5-IP20 fluorescence polarization; scaled: DMSO 0%, 113 µM cGMP 100%;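 active = percent activation above the mean of all tested compounds plus 3 SD, cut at about 19% in these data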;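 also: higher means more PKAc released from R1A so a rise in polarization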
# PG9 Ab binder: small molecules binding HIV-1 gp120 antibody PG9 | TR-FRET gp120-PG9 antibody binding | inhibition, % at 6.7 µM | hit rate 0.43% among 360,000 | AID 624416; in the data active = inhibition above about 8.5%
# Rev-erbA mod: modulates human Rev-erb alpha binding to DNA; P20393; Rev-erbα–FITC-DNA binding, fluorescence polarization, 90 min; activity, % at 10 µM; hit rate 0.79% among 370,000;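 active = activity above about 14%, limit read from the data; passing the limit was not always enough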;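 also: 0% = DMSO wells with 35 nM protein and 100% = DMSO wells with 750 nM protein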
# The depositor's hits bear a star; x = not tested or not shown.
SMILES,PKA-R2B activ,PKA-R1A activ,PG9 Ab binder,Rev-erbA mod
O=C(OCc1cn(Cc2ccccc2Cl)nn1)N1CCOCC1,x,x,x,-2.7
Cc1ccc(C)c(NC(=O)[C@@H]2CCCN2S(=O)(=O)c2cccc3cccnc23)c1,x,x,x,-2.2
Nc1[nH]c2cc(C(F)(F)F)ccc2c1C(=O)NCc1ccc(F)cc1,x,x,x,0.3
CCc1cc(Cl)c(OC)c(C(=O)NC[C@H]2CCCN2CC)c1O,x,x,x,5.1
COC(=O)c1ccc(Nc2cc(C)nc(-c3ccccc3O)n2)cc1,-8.4,-16.9,44.5*,24.8
Cc1ccccc1CN1CCCCC(NC(=O)c2ccccc2)C1=O (stereo not given),x,x,x,1.6
Nc1nc2ccc(Cl)cc2cc1C(=O)NCc1ccccc1Br,x,x,x,-4.1
CC(CCN1CCC(C(O)(c2ccccc2)c2ccccc2)CC1)Oc1ccc(F)cc1 (stereo not given),x,x,x,-2.4
COc1ccc(OC)c(NC2c3ccccc3C(=O)N2c2cccnc2)c1 (stereo not given),-2.1,-5.9,8.9*,0.5
COc1nc(OC)nc(N2CCC(C(=O)NCc3ccccc3OC)CC2)n1,x,x,x,5.4
CCC(CO)Nc1cccc2c1S(=O)(=O)N(Cc1cn(Cc3cccc(F)c3)nn1)Cc1ccccc1O2 (stereo not given),x,x,x,-2.4
COC(=O)c1nn(-c2cccc(C(F)(F)F)c2)c(=O)cc1Sc1ccccn1,-8.2,0.1,8.7*,-1.2
O=C(N/N=C\c1c(O)ccc2ccccc12)c1ccc(O)cc1,-8.5,-5.2,0.2,-2.9
O=C(O)c1ccccc1NS(=O)(=O)c1ccc(NN=Cc2ccccc2F)c([N+](=O)[O-])c1,22.6*,4.0,1.3,1.1
COc1ccc2oc(=O)c(-c3nc(C)cs3)cc2c1,-9.3,-7.6,13.5*,1.6
CCOC(=O)N1CCC(NC(=O)CCC(=O)N2CCOc3ccccc32)CC1,15.2,0.1,15.3*,-8.1
C=Cc1ccc(C(=O)N(Cc2ccc(F)cc2)C(C(=O)N(C)C2CCCC2)c2ccc(OC)c(OC)c2)cc1 (stereo not given),x,x,x,-9.6
COc1ccc2nc(C)cc(SCC(=O)NNC(=O)COc3ccc(C)cc3)c2c1,-2.6,-6.4,-12.0,1.5
C=CCN1C(=O)[C@@H](CC(=O)NCCCOC)[C@]2(C(=O)OCC)CCCCC/C=C/12,x,x,x,0.1
Cc1nn(C)c(C)c1S(=O)(=O)N(CC(=O)Nc1ccc2c(c1)OCO2)c1ccc(C(C)C)cc1,-1.8,1.8,14.1*,-4.8
C=CCNC(=O)c1onc(CSc2ccccc2)c1C(=O)NCC=C,3.9,-1.4,0.5,9.8
CC(=O)N1CCCN(C(=O)CN2C(=O)CC(C)(C)S(=O)(=O)c3ccccc32)CC1,x,x,x,0.1
COc1ccc2nc(SCC(=O)NCC3CCCO3)c(C#N)cc2c1 (stereo not given),-0.1,6.0,-0.4,-1.8
C[C@]12C=CC(=O)C=C1CCC1C3C[C@@H](O)[C@](O)(C(=O)CO)[C@@]3(C)C[C@H](O)[C@@]12F (stereo not given in full),x,x,x,-0.1
CCOC(=O)CSc1nc2cc3c(cc2cc1CC)OCCO3,-13.4,-4.6,2.7,10.7
SMILES,PKA-R2B activ,PKA-R1A activ,PG9 Ab binder,Rev-erbA mod
CCOc1ccccc1NC(=O)C(OC(=O)c1ccc(O)cc1)c1ccccc1 (stereo not given),-7.2,-4.8,-2.2,3.9
O=C(CSc1nnc(COc2ccccc2)n1-c1ccc(Cl)cc1)Nc1ccc(OCc2ccccc2)cc1,x,x,x,-4.3
CC(=O)Nc1ccc(S(=O)(=O)c2ccc(NC(C)=O)cc2)cc1,x,x,x,1.8
O=C(C1CCCN1S(=O)(=O)c1ccc(Cl)s1)N1CCN(c2ccccc2)CC1 (stereo not given),x,x,x,-3.3
O=C(CSC1=NCCS1)N1CCCCCC1,6.4,-4.4,-0.4,-5.3
COc1cc(/C=C/c2nc3ccccc3c(=O)[nH]2)ccc1OC(F)F,-7.9,7.6,3.1,-0.8
O=C(CCCCCn1c(=S)[nH]c2cc3c(cc2c1=O)OCO3)N1CCN(C(=O)c2ccco2)CC1,-0.5,-3.4,11.8*,-1.4
O=C(Nc1ccccc1-c1nc2ccccc2s1)c1cccnc1Cl,-3.9,2.9,10.9*,24.4
CC1OC(CC(=O)O)CC2=C1C(=O)c1c(O)cccc1C2=O (stereo not given),-9.4,-0.8,12.7*,-1.9
CCNC(=O)Cc1c(OC)ccc2cc(Br)ccc12,3.2,4.1,6.7,-3.0
COc1ccc(-c2nnc(SCc3cccc(F)c3)n2-c2ccccc2)cc1,x,x,x,2.9
C=CCOc1cccc(C2C(C(=O)c3ccc(C)o3)=C(O)C(=O)N2Cc2ccncc2)c1 (stereo not given),-8.7,-5.3,10.7*,-2.7
Cn1c(=O)c(NC2CCCCC2)c2c3c(cccc31)C(=O)c1ccccc1-2,3.7,-9.4,-1.7,10.8
O=C(Nc1cnccn1)c1ccc(Cl)cc1,-5.3,-2.0,-3.5,7.0
C[C@@H]1COc2cc(Br)ccc2S(=O)(=O)N1Cc1cn(Cc2ccccc2)nn1,x,x,x,-3.4
